Only some compounds are listed: those with a hit (about 3.5% of all), similar ones and a draw of the others.
BoNT A protease: BoNT/A light chain protease inhibitors, primary screen, biochemical, flow cytometry, MLPCN library. inhibition, % at 10 µM. AID 588499, 2011. multiplex microsphere protease substrate cleavage. Botulinum neurotoxin type A light chain protease (Clostridium botulinum A str. ATCC 3502). 360,000 tested, 0.17% active; also: plate controls were buffer without enzyme for full effect and enzyme alone for no effect
BoNT-F LC inh: BoNT/F light chain protease inhibitors, primary screen, biochemical, flow cytometry, MLPCN library; Botulinum neurotoxin type F light chain protease (Clostridium botulinum); Multiplex microsphere protease cleavage assay; inhibition, % at 10 µM; 360,000 tested, 0.22% active; AID 588497, 2011; in the data active = inhibition above about 35%, passing the limit was not always enough; inconclusive = no clear call, values can overlap the other calls; also: plate controls were buffer without enzyme for full effect and enzyme alone for no effect
Anthrax LF inh2: Bacillus anthracis LF protease inhibitors, primary screen, biochemical, multiplex microsphere, MLPCN library; multiplex microsphere protease cleavage assay; inhibition, % at 10 µM; Lethal factor (Bacillus anthracis), P15917; 360,000 tested, 0.12% active; also: plate controls were buffer without enzyme for full effect and enzyme alone for no effect
Target sequence (P15917 whole entry, looked up): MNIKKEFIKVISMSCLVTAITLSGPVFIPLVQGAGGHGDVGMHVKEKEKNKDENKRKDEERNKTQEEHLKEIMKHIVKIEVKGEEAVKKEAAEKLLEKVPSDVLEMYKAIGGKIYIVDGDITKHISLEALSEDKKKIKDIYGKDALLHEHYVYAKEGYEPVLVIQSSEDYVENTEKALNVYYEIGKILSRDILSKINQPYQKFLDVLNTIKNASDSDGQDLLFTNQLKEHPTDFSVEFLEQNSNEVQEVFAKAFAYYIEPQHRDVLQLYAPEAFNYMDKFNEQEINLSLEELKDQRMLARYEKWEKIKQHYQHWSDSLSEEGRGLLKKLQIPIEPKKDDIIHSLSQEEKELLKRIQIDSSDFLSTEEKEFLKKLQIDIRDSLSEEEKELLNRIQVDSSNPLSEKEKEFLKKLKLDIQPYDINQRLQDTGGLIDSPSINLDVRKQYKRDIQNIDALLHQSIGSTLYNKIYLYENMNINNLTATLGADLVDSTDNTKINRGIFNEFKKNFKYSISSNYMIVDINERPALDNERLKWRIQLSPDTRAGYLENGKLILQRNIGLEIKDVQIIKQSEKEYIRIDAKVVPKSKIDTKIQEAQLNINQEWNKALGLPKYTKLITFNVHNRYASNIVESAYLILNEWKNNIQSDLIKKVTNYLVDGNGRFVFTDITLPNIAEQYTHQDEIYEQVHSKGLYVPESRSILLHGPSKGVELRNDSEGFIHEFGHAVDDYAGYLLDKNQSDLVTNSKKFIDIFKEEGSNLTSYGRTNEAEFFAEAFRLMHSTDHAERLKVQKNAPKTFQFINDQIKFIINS
Bead autofluor: counter-screen for toxin protease inhibitors: compound fluorescence; compound autofluorescence counterscreen, microsphere flow cytometry; stronger effect = higher value; fluorescence intensity (no concentration beside the values); 360,000 tested, 3.1% active; AID 624483; in the data active = fluorescence intensity above about 16000; inconclusive = no clear call, values can overlap the other calls
3CLpro inhibitor: SARS-CoV 3CLpro protease inhibitors, primary screen, biochemical, quenched FRET; recombinant SARS-CoV 3CLpro, quenched FRET peptide cleavage; AID 1706, 2009; inhibition, % at 6 µM; 290,000 tested, 0.14% active; in the data active = inhibition above about 12%
* marks the source's active call; other numbers are inactive results; ? = inconclusive; / = not tested or not shown. Rule as the data show it, unless noted: active = inhibition above about 30%; inconclusive = no clear call, values can overlap the other calls; inactive = below that.

SMILES	BoNT A protease	BoNT-F LC inh	Anthrax LF inh2	Bead autofluor	3CLpro inhibitor
CCC(C)N(C(=O)COC(=O)CSc1ccc([N+](=O)[O-])cc1)C1CCS(=O)(=O)C1 (configuration not stated)	1	4	-3	5133	0
O=C(COn1nnc2ccc(S(=O)(=O)N3CCOCC3)cc21)Nc1c(F)c(F)c(F)c(F)c1F	0	-3	-2	4353	2
CCCC(=O)Nc1c(-c2cccs2)c(=O)c2ccccc2n1C	2	-1	0	21477*	-1
CC1CCCCC1NC(=O)CSc1nnc(CN2CCOCC2)n1C (configuration not stated)	0	9	1	4281	-6
C=CCN(c1ccccc1)S(=O)(=O)c1ccc(Cl)c(C(=O)OCC(=O)NCCCN2CCCC2=O)c1	-1	-7	-2	3321	2
COc1ccc(N2C(=O)CSC23C(=O)N2c4c(cccc43)C(C)=CC2(C)C)cc1 (configuration not stated)	-1	-4	-4	16577*	5
CCc1ccccc1NC(=O)CN1CCC(NC(=O)COC)CC1	?	-1	-8	23013*	-7
O=C(O)C1CC(=O)N(c2ccc(OCc3ccc(Br)cc3)cc2)C1 (configuration not stated)	0	-3	18	3344	2
CC(C)(C)c1ccc(-n2ncc3c2CCCC3NC(=O)c2ccncc2)cc1 (configuration not stated)	-3	-6	-1	6800	2
O=C(CSc1nnc(-c2cccs2)n1-c1ccccc1)N1CCCc2ccccc21	0	4	-12	9318	2
COc1cc(/C=N/NC(N)=O)cc(Br)c1OCc1ccc(C)cc1	0	2	2	7278	3
Cn1c(=O)oc2cc(S(=O)(=O)NCCC(=O)NCCc3ccc(Cl)cc3)ccc21	2	1	-9	19293*	-11
CC1=C(C(=O)OC(C)C)C(c2ccc(F)cc2)NC(=O)N1 (configuration not stated)	0	-2	0	16191*	0
O=C(O)c1ccc(CSc2nnc(Cc3ccccc3)o2)cc1	-3	-2	-5	16912*	7
O=C(C/C=N/OCc1ccc(Cl)cc1Cl)c1ccc(Cl)cc1	1	-2	-3	22103*	8
CCCCc1nnc(SCCSc2nnc(CCCC)n2N)n1N	0	-1	-1	23554*	1
CC(C)c1ccc(O)c(NC(=O)c2cccnc2)c1	-1	-1	-2	20393*	-1
O=C(NCc1ccccc1)c1ccc(-c2ccc(F)cc2)o1	?	-2	-1	21149*	-3
CN(Cc1cccc(F)c1)C(=O)c1ccc(NS(=O)(=O)c2ccc3[nH]c(=O)[nH]c3c2)cc1	4	4	4	3849	/
Cc1ccnc(NS(=O)(=O)c2ccc(N=CC3=C(O)CC(C)(C)CC3=O)cc2)n1	?	2	-1	22067*	4
COc1ccc(CNS(=O)(=O)c2ccc(F)cc2Br)cc1	0	-6	-4	3995	/
N#CC1=C2SCN(Cc3ccco3)CN2C(=O)CC1c1ccc(Cl)cc1 (configuration not stated)	3	2	1	22500*	4
Cc1cccc(NC(=S)NNC(=S)NCc2ccccc2)c1	1	-1	0	22617*	5
N#Cc1c(N)c(C(=O)c2ccccc2)n2c1CCC2	-3	-5	-1	23949*	1
COc1ccc(S(=O)(=O)N2CCC(C(=O)NCCN3CCOCC3)CC2)cc1	0	0	3	5637	-5
SMILES	BoNT A protease	BoNT-F LC inh	Anthrax LF inh2	Bead autofluor	3CLpro inhibitor
CCc1ccc(C2=NN(CCC(=O)NC3CCCCCC3)C(=O)CC2)cc1	0	4	-2	6289	1
CCOC(=O)N1CCN(C(=O)c2ccc(NS(C)(=O)=O)cc2)CC1	0	1	-3	16339*	3
Cc1cc(NC(=O)CN2CCN(c3ccccc3O)CC2)no1	-2	-5	-3	17083*	-1
FC(F)(F)c1cnc(Sc2nc3nccc(-c4ccc(Cl)cc4)n3n2)c(Cl)c1	0	-2	0	20640*	7
COc1ccc(N(Cc2cc3cccc(C)c3[nH]c2=O)S(C)(=O)=O)cc1	-2	-5	-1	24150*	-3
CC1Oc2ccccc2N(CC(=O)NCC2CCCO2)C1=O (configuration not stated)	0	2	0	23344*	1

From PubChem BioAssay
